IMPase inh = membrane-permeable compound that blocks inositol monophosphatase; P97697; AID 901; inhibition (IP1 accumulation), % at 46.1 µM; CHO-M1 cells, IP1 accumulation, HTRF TR-FRET ratio; 120,000 tested, under 10 active; active = well fitted curve in the direction sought with a large enough effect in the signal ratio, not every such curve was filed as active; inconclusive = small, poorly fitted or top-dose-only effect, or a change in a side signal; inactive = no such curve, though single readings can be large or run the other way; the % refers to the signal ratio;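 note: cells stimulated with carbachol in lithium chloride buffer; plate controls were DMSO basal wells for no effect and reference inhibitor wells for full effect; higher means more IMPase inhibition seen as more IP1 and lower FRET ratio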
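Carbachol-driven Gq signalling in CHO-M1 cells (2000/well) generates IP1. Compounds that block IMPase raise IP1 and so reduce the FRET signal from Eu-anti-IP1 and d2-IP1 after a 10 min room-temperature lysis.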
ALDH1A1 block = inhibitors of human aldehyde dehydrogenase 1A1; Purified ALDH1A1, NADH fluorescence, propionaldehyde substrate; Potency, µM (titrated, usually from 75.3 µM), for the others: top-dose activity, negative = inhibition, hits mostly inhibitors; 220,000 tested, 7.3% active; AID 1030;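 note: potency is the fitted concentration of half-maximal effect; plate controls were no enzyme wells and a reference inhibitor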
Target sequence (P00352 whole entry, looked up): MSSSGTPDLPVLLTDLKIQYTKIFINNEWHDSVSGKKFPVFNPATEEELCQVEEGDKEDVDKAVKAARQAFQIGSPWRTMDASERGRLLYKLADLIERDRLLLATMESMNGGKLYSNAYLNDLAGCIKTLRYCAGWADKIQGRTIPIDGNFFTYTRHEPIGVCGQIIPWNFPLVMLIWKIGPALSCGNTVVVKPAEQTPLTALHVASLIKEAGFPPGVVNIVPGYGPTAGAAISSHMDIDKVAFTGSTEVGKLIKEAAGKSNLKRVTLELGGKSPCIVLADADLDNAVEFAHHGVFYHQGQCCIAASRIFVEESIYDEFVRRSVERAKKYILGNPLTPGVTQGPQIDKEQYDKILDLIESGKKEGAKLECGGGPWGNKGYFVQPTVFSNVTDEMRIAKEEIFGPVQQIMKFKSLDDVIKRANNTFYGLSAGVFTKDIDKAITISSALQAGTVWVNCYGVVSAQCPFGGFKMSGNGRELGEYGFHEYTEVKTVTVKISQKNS
HPGD block = HPGD (human) dehydrogenase inhibition; Potency, µM, for inactives: at the top dose activity change, negative = inhibition, most hits filed as inhibitors; purified HPGD, NADH fluorescence kinetic, PGE2 substrate; 150,000 tested, 4.3% active; note: potency is the fitted concentration of half-maximal effect
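NADH formation kinetics: reaction with 30 uM PGE2 and 1 mM NAD+ (final), 20 nM enzyme, Tris-HCl pH 8 with Tween 20, after 15 min compound preincubation at room temperature. Fluorescence change, last versus first of five reads.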
Active calls of the source: *; [ ] = another dose, or the depositor's remark. Rows were chosen to be rich in hits. Some 9% of all compounds tested hit in one or more screens of this group. Unless noted, calls come from the whole dose curve; as a rule, active = well fitted inhibition curve with a large enough effect (not every such curve was filed as active); inconclusive = small, poorly fitted or top-dose-only effect, or another doubt; inactive = no such curve, though single readings can be large or run the other way. Unless noted, % is set by controls: 0 for no effect and ±100 for the full control effect.

`CSc1ccccc1C(=O)C1CCCN(C(=O)c2cc(C(C)C)no2)C1` (stereo not given) gave ALDH1A1 block 18µM*.
For CCC(CC)C(=O)Nc1nnc(-c2cccs2)s1 the results were IMPase inh -1, ALDH1A1 block inconclusive and HPGD block inconclusive.
`CN(C(=S)Nc1ccc(SC(F)F)cc1)c1ccc(O)cc1` gave IMPase inh 18, ALDH1A1 block 6.3µM* and HPGD block -13%.
Cc1ccc(CSCCNC(=O)CCSc2ccccc2)cc1 was read as IMPase inh -2, ALDH1A1 block inconclusive and HPGD block inconclusive.
For COC(=O)C/C=C/[C@@H](C)[C@H](O)c1ccccc1Br the results were ALDH1A1 block 12% and HPGD block 2%.
Screening C/C(N)=C(/C#N)C(=O)CSc1nc2scc(-c3ccc(F)cc3)c2c(=O)n1C returned ALDH1A1 block 16µM*.
Screening CC1(NC(=O)CC[N+](C)(C)CCO)CS(=O)(=O)CC1S(=O)(=O)[O-] (stereo not given) returned ALDH1A1 block 3% and HPGD block -4%.
For Cn1c(=O)c2c(nc(CN3CCN(C(=O)c4ccco4)CC3)n2Cc2ccccc2)n(C)c1=O the results were IMPase inh 12[1.84 µM], ALDH1A1 block 13µM* and HPGD block -5%.
`COC(=O)c1ccc(-n2nc(C(F)(F)F)c3c2-c2ccoc2CC3)cc1` gave IMPase inh 6[0.0738 µM], ALDH1A1 block inconclusive and HPGD block -12%.
CCOc1ccc(-n2nc3ccc(NC(=O)Cc4ccccc4)cc3n2)cc1 was read as IMPase inh -16.
For COc1cccc(NC(=O)Cc2ccccc2)c1 the results were IMPase inh -8, ALDH1A1 block -5% and HPGD block -14%.
O=S(=O)(NC1CCCC1)c1ccc(S(=O)(=O)N(Cc2cccs2)CC2CCCO2)cc1 (stereo not given) was read as IMPase inh 16, ALDH1A1 block 25µM* and HPGD block -16%.
`COCC(=O)N1CCC2(CCCN(c3ncccn3)C2)CC1` gave ALDH1A1 block -3% and HPGD block -17%.
For COc1ccc(-n2c(=S)[nH]c3cc(C(=O)NCc4ccco4)ccc3c2=O)c(OC)c1 the results were IMPase inh 4, ALDH1A1 block 0.32µM* and HPGD block -30%.
CCN1CCN(C(=O)/C=C/c2ccc(C)o2)CC1 was read as IMPase inh 10, ALDH1A1 block -10% and HPGD block -13%.
`Fc1ccc(NC(=S)Nc2cccc3cnccc23)cc1` gave ALDH1A1 block 7.9µM*.
`CC(NS(=O)(=O)/C=C/c1ccccc1)C(=O)NCCc1ccc(S(N)(=O)=O)cc1` (stereo not given) gave ALDH1A1 block -4%.
`COc1cccc(NC(=O)CN2CCC(C)CC2)c1` gave IMPase inh -4, ALDH1A1 block -3% and HPGD block -19%.
`Cn1c(=O)n(C)c2cc(N3CCCCC3)c(NC(=O)c3ccc(C(C)(C)C)cc3)cc21` gave IMPase inh 0.
COc1ccc(Sc2ccc(/C=C3\C(=O)NN(c4ccccc4)C3=O)o2)cc1 was read as ALDH1A1 block inconclusive and HPGD block 16µM*.
Cc1cc(C)c(OCCOCCN(C)C)c(Br)c1 was read as ALDH1A1 block -3% and HPGD block -12%.
Screening CC(C)S(=O)(=O)N1CCN(c2ccnc3cc(Cl)ccc23)CC1 returned ALDH1A1 block 14µM*.
For CC(=O)c1cccc(CN2CCCC(CCC(=O)NCc3ccc(F)c(F)c3)C2)c1 (stereo not given) the results were ALDH1A1 block 0%.
Screening CC1N/C(=C\C(=O)c2ccccc2)N(O)C1(C)C (stereo not given) returned IMPase inh -9, ALDH1A1 block -3% and HPGD block 14µM*.
For CC(Sc1nncs1)C(=O)Nc1ccc(Cl)cn1 (stereo not given) the results were ALDH1A1 block 3% and HPGD block 4%.
For Cn1ncc(Cl)c(Oc2ccccc2)c1=O the results were IMPase inh 4, ALDH1A1 block 10% and HPGD block -17%.
Cc1nnc(SCC(=O)N2CCc3ccccc32)s1 was read as IMPase inh 7[1.84 µM], ALDH1A1 block 28µM* and HPGD block -10%.
Screening CCc1ccc(CNC(=O)C2CCN(S(=O)(=O)N3CCC4(CC3)OCCO4)CC2)cc1 returned ALDH1A1 block -7%.
Screening COc1ccc(CCNC(=O)CSc2nnc(NC(C)=O)s2)cc1OC returned ALDH1A1 block -7% and HPGD block -12%.
`O=C(c1oc(=O)c2ccccc2c1-c1ccccc1)N1CCN(C2CCCCC2)CC1` gave IMPase inh 13, ALDH1A1 block -4% and HPGD block 2%.
CCOC(=O)c1c(C)[nH]c(C2=NNC(=Nc3ccccc3)SC2)c1C was read as IMPase inh 7 and ALDH1A1 block 13µM*.
CCOC(=O)c1sc(N(Cc2ccccc2)C(=O)CSc2nnc(C3CC3)n2N)nc1C was read as IMPase inh 5, ALDH1A1 block -9% and HPGD block 20µM*.
COC(=O)CCC(=O)Nc1sc2c(c1C#N)CCCC2 was read as IMPase inh 7 and ALDH1A1 block 11µM*.
Cc1cc(N2CCCC2=O)cc(C)c1S(=O)(=O)Nc1c(C)nn(C)c1C was read as ALDH1A1 block -1%.
Screening CC(C)(C)[C@H]1C=C(C(N)=O)O[C@@H](OCc2ccc(CO)cc2)C1 returned ALDH1A1 block 11%.
`Cc1cc(C)c(NS(=O)(=O)c2ccc(NC(=O)c3cccs3)cc2)c(C)c1` gave ALDH1A1 block 3% and HPGD block -12%.
Cc1cc(C(F)F)n2ncc(C(=O)N3CCC(C(N)=O)CC3)c2n1 was read as IMPase inh -1, ALDH1A1 block -9% and HPGD block -11%.
Screening CC(C)(C)NC(=O)C(c1ccncc1)N(Cc1cccs1)C(=O)Cn1nnc(-c2ccc(F)cc2)n1 (stereo not given) returned IMPase inh -4, ALDH1A1 block -14% and HPGD block 2%.
`COCCCn1c(C2CCCCC2)nc2oc3cc(OC)ccc3c(=O)c2c1=O` gave IMPase inh -5, ALDH1A1 block inconclusive and HPGD block -21%.
`CCCNC(=S)Nc1ccc(F)cc1F` gave ALDH1A1 block 0%.
Cc1cc(Br)cc(C)c1NC(=S)NC(=O)CC(C)C was read as IMPase inh 8, ALDH1A1 block inconclusive and HPGD block -1%.
`CC(C)C(N)C(=O)NC(Cc1c[nH]c2ccccc12)C(=O)O` (stereo not given) gave ALDH1A1 block -2% and HPGD block -2%.
For CCOC(=O)c1oc2cc(O)c(CC)cc2c(=O)c1-c1cscn1 the results were ALDH1A1 block -13%.
For Cc1ccc(C(C(=O)NC(C)(C)C)N(Cc2cccnc2)C(=O)C(=O)NC2CCCCC2)o1 (stereo not given) the results were ALDH1A1 block -11%.
